In the library only some 2.7% were active in any assay of this set; here they are far more common.
ATG4B inh: ATG4B (human) cysteine protease inhibition; inhibition, % at 8.33 µM; ATG4B cleavage of LC3-PLA2, NBD-HPC fluorescence, 1 h; 0.51% of 340,000 active; in the data active = inhibition above about 40%
Target sequence (Q9Y4P1 whole entry, looked up): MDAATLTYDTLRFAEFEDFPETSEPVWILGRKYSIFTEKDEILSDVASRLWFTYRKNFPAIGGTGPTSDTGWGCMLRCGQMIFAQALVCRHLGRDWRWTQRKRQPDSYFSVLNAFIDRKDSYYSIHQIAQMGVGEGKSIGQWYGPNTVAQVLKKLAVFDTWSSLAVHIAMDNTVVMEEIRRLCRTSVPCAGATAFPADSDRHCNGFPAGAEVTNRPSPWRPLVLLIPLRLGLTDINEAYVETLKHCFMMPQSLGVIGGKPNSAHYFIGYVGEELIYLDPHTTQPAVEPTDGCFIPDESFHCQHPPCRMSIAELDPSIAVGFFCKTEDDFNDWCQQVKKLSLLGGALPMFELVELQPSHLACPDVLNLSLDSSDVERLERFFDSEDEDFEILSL
MPTP block: permeability transition pore inhibition; isolated mouse mitochondria, Ca2+ swelling absorbance, 30 min; inhibition, % at 10 µM; 1.4% of 360,000 active; AID 602449;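 active = inhibition of 50% or more, scaled per plate between neutral and stimulator controls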;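 also: 0% = DMSO wells given calcium and 100% = 1 mM EGTA wells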
CendR NRP1 mod: modulators of CendR peptide binding to human neuropilin-1 | inhibition, % at 25 µM | FAM-RPARPAR peptide binding to NRP-1, fluorescence polarization | 0.85% of 360,000 active | O14786;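 active = inhibition or corrected inhibition above about 18%, plus a signal ratio from 0.5 to 1.5, limit read from the data, passing the limit was not always enough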
SKN-1 block: blocks SKN-1 activity in C. elegans; C. elegans VP596 Pgst-4::GFP/RFP ratio, acrylamide-induced, 24 h; inhibition, % at 21.8 µM; 0.49% of 360,000 active; AID 624304;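 active = interference check ratio from 0.5 to 1.5 plus GFP to RFP signal ratio inhibition reaching or exceeding a fixed threshold, cut at about 30% in these data, passing the limit was not always enough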
F508del corr: correctors of CFTR F508del function in bronchial epithelial cells. CFBE cells, YFP halide quenching; stimulated with forskolin plus potentiator P3; % fluorescence drop versus neutral controls. activity (quench increase), % at 7.58 µM. 0.36% of 350,000 active. AID 720511;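 active = mean added fluorescence quench of at least 8% versus neutral control, with both replicates also reaching 8%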;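 also: cells transiently co-express mutant CFTR-F508del with the halide-sensitive YFP; corrector assay measuring rescue of mutant channel to the surface after 24 h compound exposure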
The depositor's hits bear a star; x = no result shown.

SMILES	ATG4B inh	MPTP block	CendR NRP1 mod	SKN-1 block	F508del corr
Fc1cccc(-c2csc(-c3ccno3)n2)c1	0	3	-1	52*	0
COc1cccc(C2=NN(C(C)=O)C(c3cccs3)C2)c1 (stereo not drawn)	16	-2	-6	36*	-2
Oc1ccc(-c2nc3ncccn3c2Nc2ccc3c(c2)OCO3)cc1	-12	-3	24*	14	x
CC(=O)Nc1ccc(NC(=O)C(C)OC(=O)c2ccccc2NS(=O)(=O)c2cccs2)cc1 (stereo not drawn)	-4	-1	-9	-7	-2
CC(C)C#Cc1ccc([C@@H]2[C@H](CO)N3C(=O)CN(S(=O)(=O)c4ccccc4)C[C@@H]23)cc1	x	x	x	x	1
C[C@@H]1CN([C@H](C)CO)C(=O)c2cc(C#CCC3CCCC3)cnc2O[C@@H]1CN(C)C(=O)CN(C)C	x	x	x	x	2
CC1(Cc2ccc(Cl)cc2)C(=O)Nc2ccc(-c3cccnc3)cc21 (stereo not drawn)	x	0	5	39*	4
CC(=NNC(=S)N1CC2CCC(CC2)C1)c1ccccn1	x	0	1	-13	6
C[C@H]1CN([C@@H](C)CO)C(=O)c2cc(C#Cc3cccc(F)c3)cnc2O[C@@H]1CN(C)CC1CCOCC1	x	x	x	x	1
CC(Oc1cccc(Cl)c1)C(=O)Nc1ccccc1N1CCCCC1 (stereo not drawn)	-3	1	28*	15	1
CCCNC(=O)Nc1ccc2c(c1)C(=O)N(C)C[C@H](OC)[C@@H](C)CN(C(C)=O)[C@@H](C)CO2	x	x	x	x	-1
CC1(C(=O)NCc2cccc3ccccc23)CCN1Cc1cccc2c1OCO2 (stereo not drawn)	x	0	26*	9	-3
N#CC1(c2ccccc2)CCCN1C(=O)c1ccc(Br)cc1 (stereo not drawn)	3	0	-8	-3	x
CCC(=O)NC[C@@H]1[C@H](c2ccc(-c3cccc(F)c3)cc2)[C@@H](CO)N1C(=O)CC	x	x	x	x	1
CCCC#Cc1ccc([C@@H]2[C@@H](CO)N3C(=O)CN(C(=O)c4ccccc4)C[C@@H]23)cc1	x	x	x	x	3
C[C@@H]1CN([C@@H](C)CO)C(=O)c2cccc(NC(=O)Nc3ccc4c(c3)OCO4)c2O[C@@H]1CN(C)C(=O)NC1CCCCC1	x	x	x	x	3
COc1ccc(-c2csc(NC(=S)NC(=O)/C=C/c3ccco3)n2)cc1OC	24	-2	0	-9	9.7*
O=C(NCC(c1cccnc1)N1CCN(c2ccc(F)cc2)CC1)c1ccc2c(c1)OCO2 (stereo not drawn)	-8	0	1	42*	x
Cc1ccccc1N1CCN(C2CCCN(C(=O)CCN3CCCCC3=O)C2)CC1 (stereo not drawn)	0	-1	-2	3	-3
CN(Cc1ccccc1)C(=O)[C@@H]1CCCN1C(=O)[C@@H]1CCCN1C(=O)c1cccc(Cl)c1	x	-1	22*	27	3
COc1ccccc1Nc1nc(-c2sc(NC(=O)C(C)(C)C)nc2C)cs1	-30	0	-37	6	14*
COC(=O)C[C@H]1C[C@@H]2c3cc(NC(=O)Nc4ccccc4F)ccc3O[C@@H]2[C@H](CO)O1	x	x	x	x	1
Cc1noc(C)c1NC(=O)Nc1ccc2c(c1)C(=O)N([C@H](C)CO)C[C@@H](C)[C@@H](CN(C)Cc1ccc(C(F)(F)F)cc1)O2	x	x	x	x	1
COc1ccc(N=C2C(=Nc3ccc(OC)cc3)N(c3ccc(N(C)C)cc3)C(=S)N2c2ccc(OC)cc2)cc1	8	3	26*	-6	1
CC(NC(=S)NCCCN1CCOCC1)C12CC3CC(CC(C3)C1)C2 (stereo not drawn)	-6	1	27*	-13	0
SMILES	ATG4B inh	MPTP block	CendR NRP1 mod	SKN-1 block	F508del corr
O=C(c1ccccc1)N1CC2(C1)[C@H](c1ccccc1)[C@H](CO)N2CC1CC1	x	x	x	x	-3
O=C(C1CCCCC1)N1CC(=O)N2[C@@H](CO)[C@H](c3ccc(C#Cc4cccc(F)c4)cc3)[C@@H]2C1	x	x	x	x	9.6*
CCC(=O)N=C1SC2CS(=O)(=O)CC2N1c1cccc(OC)c1 (stereo not drawn)	-7	0	-5	-4	x
Cc1cc(C(=O)N/N=C/C=C/c2ccc3c(c2)OCO3)n[nH]1	5	0	27*	6	x
O=C(Cc1ccccn1)NCC[C@H]1CC[C@@H](NC(=O)Nc2ccc(C(F)(F)F)cc2)[C@@H](CO)O1	x	x	x	x	31*
COc1ccc(S(=O)(=O)n2ccc(-c3ccc(OCCN(C)c4ccccn4)cc3)n2)cc1	-15	3	-2	45*	x
CCOc1cc(C(c2c(O)nc(SC)[nH]c2=O)c2c(O)nc(SC)[nH]c2=O)ccc1O	3	6	30*	-10	-3
Nc1cc(=O)[nH]c(SCC(=O)Nc2ccc(S(=O)(=O)N3CCOCC3)cc2)n1	2	0	-2	35*	0
O=C1C(C2=C(O)c3ccccc3C2=O)=Nc2ccccc21	-14	11	39*	26	x
N=c1oc2ccccc2cc1-c1nc(-c2ccccc2)cs1	1	3	0	58*	2
CS(=O)(=O)NCCCCNc1ccc(C(F)(F)F)cc1[N+](=O)[O-]	-3	1	2	1	4
Oc1ccccc1C=NCCN1CCN(CCN=Cc2ccccc2O)C1c1ccccc1O (stereo not drawn)	3	-1	22*	5	1
COc1ccc(C(=O)NCCN2CCN(C(=O)c3ccc(OC)c(OC)c3)CC2)cc1OC	0	-1	1	-2	-1
C[C@H](CO)N1C[C@H](C)[C@@H](CN(C)C(=O)NC2CCCCC2)Oc2ccc(NS(=O)(=O)c3cn(C)cn3)cc2CC1=O	x	x	x	x	1
Cc1cc(C(=O)N2CCCC(N3CCN(c4cccc(Cl)c4)CC3)C2)nn1C (stereo not drawn)	10	1	30*	-1	2
O=C(c1cc(COc2c(F)cccc2F)on1)N1CCC(c2ccccc2F)C1 (stereo not drawn)	29	2	-1	4	0
COc1ccc(C#Cc2ccc([C@@H]3[C@H](CO)N4C(=O)CN(C(=O)NC(C)C)C[C@@H]34)cc2)cc1	x	x	x	x	-2
O=C(Nc1ccccc1)N1CC(=O)N2[C@@H](CO)[C@H](c3ccc(C#CC4CCCCC4)cc3)[C@@H]2C1	x	x	x	x	6
Cc1ccc(S(=O)(=O)N(C)C[C@H]2OCCCC[C@@H](C)Oc3ccc(N(C)C)cc3C(=O)N([C@@H](C)CO)C[C@@H]2C)cc1	x	x	x	x	1
O=C(NCc1ccc(Cl)cc1)c1ccc(-c2ccc(F)c(F)c2)c2ccoc12	x	0	5	36*	0
COc1cc(C2CC(=O)Oc3c(C(CCN4CCCC(C)C4)c4ccc(N(C)C)cc4)c(OC)cc(OC)c32)cc(OC)c1OC (stereo not drawn)	-7	0	25*	7	3
CCCCn1nnnc1C(c1cc2ccccc2o1)N1CCN(c2c(C)cccc2C)CC1 (stereo not drawn)	x	3	26*	-6	0
Clc1nssc1=Nc1ccccc1	-3	-3	-6	-7	x
COc1ccc(-c2cn3ccccc3n2)cc1OC	7	-2	6	-12	x
O=C(Cc1ccccc1)NCCc1cccc(Cl)c1	0	1	26*	-11	x
O=C(Nc1ccc(C#Cc2ccccc2)cc1)C1CC1	-7	11	-5	47*	x
COc1ccc2c3c(n(C)c2c1)[C@H](CO)N(C(=O)Nc1cccc(F)c1)CC31CCN(Cc2nccs2)CC1	x	x	x	x	3
CO[C@@H]1CN(C)C(=O)c2ccc(NC(C)=O)cc2OC[C@@H](C)N(C(=O)CC2CC2)C[C@@H]1C	x	x	x	x	1
Cn1c(Cc2ccccc2)nnc1SCC(=O)Nc1ccc2c(c1)OCO2	-7	2	9	46*	x
